Many of the other results were omitted from the sample, so hits are more common in it than they were.
TbPYK inhibitor = inhibitors of Trypanosoma brucei pyruvate kinase | Q57TT1 | 410,000 tested, 0.12% active | Potency, µM (highest dose often 76.8 µM), without a hit: top-dose activity, negative = inhibition, most hits filed as inhibitors | TbPYK enzyme, Kinase-Glo Plus ATP luminescence, 45 min; note: potency is the fitted concentration of half-maximal effect; % is set by controls: 0 for no effect and ±100 for the full control effect; nearly all actives have a fitted effect of over 50% in size
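ADP (130 uM final) triggers the TbPYK reaction after compound addition; incubation is 45 min at room temperature. Kinase-Glo Plus is then added and luminescence imaged. Normalized data are fitted to concentration-effect curves.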
RE007 growth inh = less growth of the S. pombe RE007 Vpr strain | Potency, µM (doses to about 92.2 µM), for the others: at the top dose activity change, negative = less growth, hits mostly inhibitors | 360,000 tested, 0.21% active | S. pombe RE007 Vpr strain, BacTiter-Glo ATP luminescence, 24 h; active = well fitted falling curve with a large enough effect; inconclusive = small, poorly fitted or top-dose-only effect; inactive = no such curve, though single readings can be large or run the other way; note: potency is the fitted concentration of half-maximal effect; % is set by controls: 0 for no effect and ±100 for the full control effect; nearly all actives have a fitted effect of over 50% in size
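Fission yeast RE007 carrying one integrated HIV-1 vpr copy, seeded at OD 0.01 in PMG+AL medium with 23 nL pinned compound. Grown 24 h at 30 degrees; viability read by BacTiter-Glo luminescence after 5 min.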
Giardia FBPA inh = Giardia lamblia aldolase inhibition. A8B2U2. purified Giardia FBPA. Potency, µM (series often up to 59.6 µM), for the others: top-dose activity, negative = inhibition, hits mostly inhibitors. 290,000 tested, 0.71% active. AID 2451; note: potency is the fitted concentration of half-maximal effect; % is set by controls: 0 for no effect and ±100 for the full control effect; nearly all actives have a fitted effect of over 55% in size
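Giardia FBPA (40 nM reagent) was preincubated 10 min at RT with compound (up to 57.5 uM final), then substrate plus GAPDH/TPI/NAD/arsenate coupling system with diaphorase/resazurin was added; resorufin fluorescence (525/598 nm) was read after 20 min.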
Shiga toxin inh = blocks Shiga toxin action in Vero cells; Vero cells, Shiga toxin protein synthesis inhibition reporter; inhibition, % at 38.7 µM; 290,000 tested, 9.2% active; AID 2315; in the data active = inhibition mostly above about 28%, no sharp cut-off; inactive = mostly below about 43%; note: 0% is about no effect
LmPK inh = LmPK (Leishmania mexicana) enzyme inhibition. Q27686. purified LmPK, Kinase-Glo ATP luminescence, 1 h. Potency, µM (doses to about 57.5 µM), for the others: top-dose activity change, negative = inhibition, usual class: inhibitors. 290,000 tested, 0.37% active. AID 1721; note: potency is the fitted concentration of half-maximal effect; % is set by controls: 0 for no effect and ±100 for the full control effect
Target sequence (Q27686 whole entry, looked up): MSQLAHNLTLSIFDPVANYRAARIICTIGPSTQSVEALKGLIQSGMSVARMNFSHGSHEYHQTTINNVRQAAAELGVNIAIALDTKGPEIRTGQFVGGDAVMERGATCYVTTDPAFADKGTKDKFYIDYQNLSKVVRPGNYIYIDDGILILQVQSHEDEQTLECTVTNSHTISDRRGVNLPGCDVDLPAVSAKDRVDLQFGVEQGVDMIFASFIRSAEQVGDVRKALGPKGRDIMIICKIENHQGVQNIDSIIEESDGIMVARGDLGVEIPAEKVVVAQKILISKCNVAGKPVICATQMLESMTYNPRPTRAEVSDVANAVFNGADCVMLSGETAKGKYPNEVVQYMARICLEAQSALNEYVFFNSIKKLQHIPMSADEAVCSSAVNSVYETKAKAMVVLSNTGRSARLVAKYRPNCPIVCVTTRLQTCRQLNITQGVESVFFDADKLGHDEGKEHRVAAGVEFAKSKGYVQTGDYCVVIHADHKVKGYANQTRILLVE
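qHTS format; LmPK 0.1 nM; substrates PEP 0.5 mM and ADP 0.1 mM. One-hour room-temperature incubation, then coupled luciferase luminescence; 0.5 nM enzyme wells mark activation.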
Cycloheximide cs = counter-screen for Shiga toxin inhibitors: cycloheximide protein synthesis inhibition | cell reporter, cycloheximide protein synthesis inhibition counterscreen | max response, % | 300,000 tested, 12% active; in the data active = max response mostly above about 13%, no sharp cut-off; inactive = mostly below about 14%; note: read at 38.3 µM for the half of the compounds with a filed dose; 0% is about no effect
The depositor's hits bear a star; ? = inconclusive; nt = no result given; [ ] = remark or other dose. Unless noted, calls come from the whole dose curve; as a rule, active = well fitted curve in the direction sought with a large enough effect; inconclusive = small, poorly fitted or top-dose-only effect, or another doubt; inactive = no such curve, though single readings can be large; an effect the other way counts as inactive or inconclusive.

SMILES | TbPYK inhibitor | RE007 growth inh | Giardia FBPA inh | Shiga toxin inh | LmPK inh | Cycloheximide cs
COc1cccc(CC2(CO)CCCN(C/C=C/c3ccccc3OC)C2)c1 (centres undefined) | -5% | 9% | 10% | -2 | 2% | -5
Cc1ccc2onc(CC(=O)Nc3ccc(C(C)C)cc3)c2c1 | 7% | nt | nt | nt | nt | nt
Cc1ccc(C(=O)NCC(c2ccc3c(c2)OCO3)N2CCOCC2)cc1 (centres undefined) | -6% | nt | nt | nt | nt | nt
Cc1ccc(/C=N/NC(=O)c2cccnc2)s1 | 0% | -10% | 0% | 58* | -8% | 18*
Cc1ccc(C(=O)c2cc(O)c(O)c([N+](=O)[O-])c2)cc1 | -5% | nt | nt | nt | nt | nt
COCc1cc(C)n(CC(=O)Nc2ccc3c(c2)OCO3)c(=O)c1C#N | 6% | 3% | nt | 10 | -3% | 3
Cc1ccc(OCc2ccc(C(=O)NN)o2)c([N+](=O)[O-])c1 | 0% | -13% | -1% | 36 | 4% | 37*
Cc1cc(C(=O)Nc2sc3c(c2C#N)CCC(C)C3)cs1 (centres undefined) | -5% | 8% | 0% | 126* | -11% | 38*
Cc1nc2c(-c3ccccc3)c(C)nn2c(C)c1CCC(=O)NCc1ccc(F)cc1 | -5% | nt | nt | nt | nt | nt
CCN(CC)CCN(C(=O)c1ccc2c(c1)CCCC2)c1nc2ccc(F)cc2s1 | 0% | 0% | -19% | 42 | -3%[11.5 µM] | 16
CCc1c(C(=O)N/N=C/c2cccs2)nnn1-c1nonc1N | -2% | -8% | 0% | 45* | 3% | 23*
CC(=O)Nc1ccc(S(=O)(=O)N(C)CC(=O)N(C)Cc2sccc2C)cc1 | 11% | 2% | nt | nt | nt | nt
COc1ccc(OC)c(NC(=O)c2nc3ccccc3s2)c1 | -1% | -5% | 0% | 44 | 1% | 31*
COc1ccc(NC(=O)c2cnn(-c3ccccc3)c2C)cc1OC | -3% | -5% | 5% | 80* | -12% | 39*
Fc1ccc(-c2csc(Nc3ccccn3)n2)cc1 | -1% | ? | -18% | 92* | 3% | 48*
COc1ccccc1C(=O)NC(=S)N1CCCc2ccccc21 | -14% | 14% | ? | 164* | 2% | 48*
O=C(/C=C/c1ccco1)Nc1ccc(CN2CCOCC2)cc1 | 3% | 0% | 5% | 46* | 1% | 41*
Cc1cccc(-n2c(C)c(C)c3c(N)ncnc32)c1 | 3% | 3% | -12% | 19 | 4% | 19*
CN(C)c1nnc(-c2ccc(Cl)cc2)o1 | 3% | 4% | 2% | 49* | -4% | 39*
Cc1cccc(C(=O)NNC(=O)Nc2ccccc2)c1 | 4% | 55% | 3% | -2 | -14% | 2
Cn1c(SCc2cccnc2)nnc1-c1c[nH]c2ccccc12 | 1% | 10% | 4% | 8 | -1% | 8
Cc1nc2cnc(N3CCOCC3)nc2n(C[C@H]2CCCO2)c1=O | nt | nt | 4% | nt | nt | nt
Cc1ccc(/C=N/N2CCN(c3ccccc3)CC2)cc1 | -3% | -4% | 2% | 46 | -3% | 19*
N/C(=N\OC(=O)COc1ccccc1)c1cccnc1 | 6% | -10% | nt | -18 | -3% | 2
Cc1cccc(-n2ncc3c2CCCC3NC(=O)Cn2cccn2)c1C (centres undefined) | -1% | 1% | nt | 10 | -6% | 19*
SMILES | TbPYK inhibitor | RE007 growth inh | Giardia FBPA inh | Shiga toxin inh | LmPK inh | Cycloheximide cs
Cc1ccc(-c2cc(C(=O)N3CCCCCC3)no2)cc1 | -18% | -27% | 5% | 102* | -3% | 48*
Fc1ccccc1OCC1CCCN(Cc2nc(CC3CC3)no2)C1 (centres undefined) | -19% | -2% | 0% | -1 | 0% | 2
Cc1onc(C(=O)Nc2ccc(OC(F)(F)F)cc2)c1[N+](=O)[O-] | 1% | -4% | nt | 89* | -1% | 57*
COc1cc(C(=O)OC(C)CN2CCCCC2)cc(OC)c1OC (centres undefined) | 1% | -4% | ? | -7 | -5% | -1
CC(=O)Oc1oc(-c2ccccc2)nc1/C=N/c1ccccn1 | 4% | 4% | 5% | 87* | ? | 47*
Cc1cc(C)c2c(=O)n(CC(=O)Nc3cccc(Cl)c3C)sc2n1 | ? | ? | -12% | -12 | ? | 7
CCCCCCOC(=O)c1ccccc1NC(=O)/C=C/C(=O)O | 4% | ? | 9% | 117* | -1% | 51*
CCc1cccc2sc(N3CCN(C(=O)C4CC4)CC3)nc12 | 5% | nt | nt | nt | nt | nt
O=C(NCCCNC(=O)c1cccnc1)c1ccc(Cl)cc1 | 2% | 0% | 4% | -5 | -5% | 0
Cc1cccc(NC(=O)NCc2ccc3[nH]c(C)cc3c2)c1 | -1% | -7% | -8% | 50 | 13%[11.5 µM] | 21*
COCC(C)NC(=O)c1cc(-c2ccccc2OC)on1 (centres undefined) | -1% | 3% | -1% | 39* | -7% | 41*
COC(=O)c1ccc(COc2ccc3c(C)c(C)c(=O)oc3c2C)o1 | 1% | 16% | 5% | 65* | 8% | 15*
CCC(C)NC(=O)CSc1nc2cc3c(cc2c(=O)n1CCCC(=O)NCCc1ccc(OC)c(OC)c1)OCO3 (centres undefined) | -4% | nt | nt | nt | nt | nt
Cc1ccc(-c2cc(C(=O)NCc3cccnc3)no2)cc1 | 1% | 0% | 3% | 50* | 0% | 53*
COc1ccc(CCNc2oc(/C=C/c3ccc(OC)c(OC)c3)nc2C#N)cc1 | -3% | nt | nt | nt | nt | nt
O=C(O)c1ccc(Nc2nc(-c3ccccc3)nc3ccccc23)cc1 | ? | ? | -17% | 27 | 6% | 20*
c1ccc(CCc2nc(-c3ccccn3)no2)cc1 | 1% | 1% | -2% | 125* | -21% | 31*
O=C(CCCSc1nc2ccccc2s1)NCc1ccco1 | -1% | -10% | 0% | 81 | 7% | 16*
COc1cc(C)ccc1OCCSc1nc2ccc(NC(=O)c3ccc(F)cc3)cc2s1 | -5% | nt | nt | nt | nt | nt
O=C(CN1CCCc2ccccc21)NCCc1ccc(Cl)cc1 | 0% | 18% | -9% | 10 | -7% | 6
Cc1cc(N/N=C/c2ccccc2O)c2ccccc2n1 | 4% | 18% | -1% | 45 | 1% | 26*
COc1ccc(OC)c2c1C(=O)C(Cl)=C(Cl)C2=O | 2.8µM* | ? | 1.3µM* | 13 | -21% | 15*
CC(C)OCCCN1CN(S(=O)(=O)c2cccc(Cl)c2)c2nc3ccccc3nc21 | -5% | 25% | 2% | 38* | 0% | 22*
COc1cccc(NC(=S)Nc2ccc(Br)cc2Cl)c1 | -1% | 4% | -9% | 32 | 2% | 20*
O=C(CCn1c(=O)oc2ccccc21)Nc1ccccc1 | -18% | 28% | 6% | 13 | 3% | -7

Screening results from PubChem BioAssay.
